Cycloheximide cs = counter-screen hit for Shiga toxin inhibitors, cycloheximide; 300,000 tested, 12% active; cell reporter, cycloheximide protein synthesis inhibition counterscreen; max response, %; in the data active = max response mostly above about 13%, no sharp cut-off; inactive = mostly below about 14%; note: read at 38.3 µM for the half of the compounds with a filed dose; 0% is about no effect
Pf growth 48h = inhibits P. falciparum growth in the first generation, 48 h; AID 504832; 310,000 tested, 5.9% active; Potency, µM (doses to about 28.7 µM), inactives show top-dose activity change, negative = inhibition, actives largely listed as inhibitors; P. falciparum luciferase growth in erythrocytes, 48 h; note: potency is the fitted concentration of half-maximal effect; % is set by controls: 0 for no effect and ±100 for the full control effect
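Here the parasites carry a stable luciferase gene and grow inside erythrocytes in Albumax-based RPMI medium with compound for one erythrocytic cycle. Activity is scored as loss of luminescent signal.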
Pf growth 96h = inhibits malaria parasite growth, 96 h. P. falciparum luciferase reporter growth, 96 h. 320,000 tested, 6.9% active. Potency, µM (series often up to 28.7 µM), without a hit: at the top dose activity change, negative = inhibition, most hits filed as inhibitors. AID 504834; note: potency is the fitted concentration of half-maximal effect; % is set by controls: 0 for no effect and ±100 for the full control effect
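Cell-based qHTS: luciferase-tagged P. falciparum in erythrocytes (2% hematocrit, 0.05% parasitemia final) incubated with compounds for 96 hours, 37 C, 5% CO2; luciferase detection reagent then added and luminescence measured.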
Shiga inhibitor = inhibitors of Shiga toxin in Vero cells; Vero cells, Shiga toxin protein synthesis inhibition reporter; inhibition, % at 38.7 µM; 290,000 tested, 9.2% active; in the data active = inhibition mostly above about 28%, no sharp cut-off; inactive = mostly below about 43%; note: 0% is about no effect
Active calls of the source: *; ? = inconclusive; / = no result given; [ ] = dose if it differs, or a comment. This is a sample that favours compounds with a hit; in the whole collection about 21% have one here. Unless noted, calls come from the whole dose curve; as a rule, active = well fitted inhibition curve with a large enough effect; inconclusive = small, poorly fitted or top-dose-only effect, or another doubt; inactive = no such curve, though single readings can be large or run the other way.

SMILES	Cycloheximide cs	Pf growth 48h	Pf growth 96h	Shiga inhibitor
O=c1cc(CN2CCN(c3ccccc3)CC2)c2cc(O)c(-c3ccccc3)cc2o1	-2	2.6µM*	3.3µM*	34
O=C(C1=C[C@@H](c2ccccc2)C[C@@H](OCc2ccc(CO)cc2)O1)N1CCCCCCC1	2	?	8.3µM*	-4
O=P1(NCCCn2cc[n+](Cc3nc4ccccc4[nH]3)c2)C=C(c2ccccc2)OC(c2ccccc2)=C1	-2	12µM*	2.3µM*	-7
CCN(C(=O)COC(=O)c1[nH]c(=O)[nH]c(=O)c1N)c1ccccc1	-3	12%	16%	-4
O=C1CCC(C(=O)Nc2cccc(S(=O)(=O)N3CCOCC3)c2)N1 (stereo not drawn)	-3	24%	?	-4
COc1cccc(CN(C(=O)c2cc3ccccc3oc2=O)C2CC2)c1	26*	-27%	/	78*
CC1CCCN(Cc2c(O)ccc3c(=O)c(-c4nc5ccccc5s4)c(N)oc23)C1 (stereo not drawn)	5	0.074µM*	0.066µM*	10
CC(NC(=O)Cc1cccc(C(F)(F)F)c1)c1ccc(F)cc1 (stereo not drawn)	-1	19%	-14%	-6
Cc1cc(OCC(=O)N2CCOCC2)ccc1[N+](=O)[O-]	25*	93%	144%	58*
O=S(=O)(NCCCN1CCOCC1)c1ccc2c(c1)OCCO2	-3	18%	10µM*	-16
CC1CCC(NC(=O)Nc2cccs2)CC1 (stereo not drawn)	24*	/	/	44*
CCn1cc(CNC(=S)Nc2cccc(Cl)c2C)cn1	-3	7%	21%	-9
CCc1ccc(N2CC(C(=O)Nc3ccc(S(=O)(=O)N4CCOCC4)cc3)CC2=O)cc1 (stereo not drawn)	/	?	-8%	/
Cc1ccc(CNCc2cc(Cl)ccc2O)cc1	/	2.9µM*	7.4µM*	/
O=C(Nc1cc(Sc2ccccn2)cc([N+](=O)[O-])c1)c1ccc([N+](=O)[O-])cc1	1	13µM*	3.3µM*	-6
NC1=NC[C@H](Cc2ccc(O)cc2)N1CC1CCCCC1	-2	5.9µM*	2.6µM*	-6
CCN(CC)S(=O)(=O)c1ccc(C(=O)OCC(=O)NC2CCCC2)cc1	-1	13%	28%	-5
CCn1cc(/C=N\NC(=O)c2ccccc2Cl)cn1	16	13%	7%	4
O=C(O)c1ccc(CNC(=O)c2ccc3c(c2)C(=O)N(Cc2cccnc2)C3=O)cc1	-2	17%	?	-3
COc1ccc(/C=N/OC(=O)Nc2ccc(Cl)cc2)c(OC)c1	25*	40%	49%	22
COc1cc2[nH]c(=O)c(C(=O)NCc3ccccc3Cl)c(O)c2cc1OC	1	-4%	?	-2
Cc1cccc(C)c1NC(=O)CCc1nnc2ccc(N3CCCC3)nn12	-2	2%	-13%	-9
O/N=C(\c1ccccn1)C1CC1c1ccccc1 (stereo not drawn)	12	5%	?	-13
O=C(CN1C(=O)NC2(CCCC2)C1=O)N1CCN(c2ccccc2O)CC1	/	-11%	0%	/
CC1Cc2ccccc2N1Cc1cc(=O)c(OCC(=O)NCCc2ccccc2)co1 (stereo not drawn)	/	13µM*	?	/
SMILES	Cycloheximide cs	Pf growth 48h	Pf growth 96h	Shiga inhibitor
COc1ccc(-c2nnc3sc(-c4ccc(Br)o4)nn23)cc1OC	25	-6%	?	1
Cc1cccc(S(=O)(=O)c2c(N)n(-c3ccccc3)c3nc4ccccc4nc23)c1	-3	?	9.3µM*	1
CCc1ccc(NC(=O)c2cc(S(=O)(=O)N3CCc4ccccc43)cn2C)cc1	5	?	14%	7
Cc1ccc(NC(=O)CCc2c(C)nn(-c3ccc(N4CCOCC4)nn3)c2C)cc1	23*	10%	?	7
COc1ccc(C(C#N)N2CCC(c3ccccc3)=N2)cc1OC (stereo not drawn)	17*	8%	-1%	27
COCCNC(=O)C(c1ccc(C)o1)N(C(=O)c1snc(C(N)=O)c1N)c1ccc(C)c(C)c1 (stereo not drawn)	-3	?	3%	-18
CC(C)COC(=O)COc1cc(Cl)c(Cl)cc1Cl	/	42%	36%	/
CCCCNC(=O)COC(=O)c1ccc(Cl)c(S(=O)(=O)N2CCCC2)c1	12	/	?	18
COc1ccc(/C=N/OC(=O)Nc2ccccc2OC)cc1	42*	341%	87%	94*
OC[C@@H]1O[C@@H](Oc2ccc(O)cc2)[C@H](O)[C@@H](O)[C@@H]1O	-2	/	/	8
CCOc1ccccc1NC(=O)NNC(=O)COc1cccc(C)c1C	-3	-10%	22%	-6
COc1ccc(CN2CCN(CCCc3ccccc3)C(CCO)C2)c(OC)c1 (stereo not drawn)	-2	-25%	?	-2
CC(C)CCNC(=O)c1ccc2c(c1)ncn2C1CCCCC1	19	?	?	42*
CC1CN(Cc2c(O)ccc3c2oc(=O)c2ccccc23)CC(C)O1 (stereo not drawn)	6	6.6µM*	2.3µM*	-9
O=C(CC(=O)NC1CCCCC1)N/N=C/c1ccc(Cl)cc1	8	0%	4.7µM*	-17
O=C(Nc1nccs1)c1ccc2c(=O)n3c(nc2c1)CCCCC3	19*	145%	54%	98*
Cc1ccc(C(C)C)c(OCCNCc2ccccc2)c1	-2	8%	336%	-2
COc1cc(/C=C2/C(=O)N(C)C(=S)N2C)ccc1OCc1cccc(F)c1	-2	-1%	3.3µM*	3
CCCCC(O)(CCCC)C(=O)NN(C(=O)OC)c1ccc(C)cc1	-2	-3%	10%	1
COCC1CCCN(Cc2nc(Cc3ccccc3)no2)C1 (stereo not drawn)	8	0%	-9%	30
CCCCCC(=O)NNC(=O)c1c(O)c2ccccc2n(CC)c1=O	19*	?	10µM*	59*
CCN(C(=O)COC(=O)C1CCN(S(=O)(=O)c2cccs2)CC1)c1ccccc1	-3	-12%	43%	-10
N#Cc1cnc(NCc2ccc(Cl)cc2Cl)nc1	-3	12%[0.00184 µM]	-12%	-8
COc1ccccc1CC(=O)NCCN1CCCCC1	0	2%	3%	-9
CCC(C)(C)NC(=S)Nc1ccc(-c2nc3ccc(C)cc3s2)cc1	44*	204%	288%	82*
CN(C)/N=C/c1c(O)ccc2ccccc12	11	/	41%	2
COCCSc1nc(N)c2c3c(sc2n1)CN(C)CC3	10	5.2µM*	3.7µM*	16
CC1CCN(C(=O)c2ccc(N3CC4CC(C3)c3cccc(=O)n3C4)c([N+](=O)[O-])c2)CC1 (stereo not drawn)	-1	9%	2.3µM*	-6
